SMILES strings stand for the structures. Over roughly 2,900 compounds, “NF-kB SEAP reporter activity, fold change vs agonist alone” has its median near 0.99; the highest 2% begin near 2.6. For the sample, the highest values were picked, then their nearest neighbours and some compounds at random.

Test [1] deals with RAW-Dual. In words: NF-kB SEAP reporter activity, fold change vs agonist alone; higher = enhanced NF-kB activity. Conditions: library stock concentration (final ~1000-fold dilution): 10 mM. In short, it runs like this:
(§1)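 After 50 nL of library stock was delivered by pin tool to RAW-Dual macrophages (50,000 cells/well, DMEM, 384-well plates), a PRR agonist was added 1 h later and the plates were kept at 37 °C, 5% CO2. Twenty hours later, IRF was read from supernatant by QuantiLuc luminescence and NF-κB by QuantiBlue absorbance at 620 nm. Reporter activity is stated as fold change over agonist-alone wells. Wells with IncuCyte confluency under 70% of agonist controls in both mask sets were counted as cytotoxic.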

Test [2] relates to RAW-Dual. In words: NF-kB SEAP reporter activity, fold change vs agonist alone; cytotoxicity flag (confluency mask): not cytotoxic; higher = enhanced NF-kB activity. In short, it runs like this:
as §1

Test [3] has as its system RAW-Dual. Put plainly: NF-kB SEAP reporter activity, fold change vs agonist alone; cytotoxicity flag (confluency mask): cytotoxic (confluency <70% of control); higher = enhanced NF-kB activity. The method in brief: as §1
[4] abbreviates: cytotoxicity flag (confluency mask): not cytotoxic, agonist: Imiquimod (TLR7) […].
Where [5] appears, read: cytotoxicity flag (confluency mask): not cytotoxic, agonist: MPLA (TLR4) […].
[6] abbreviates: agonist: ODN 1826 (TLR9) 0.5 ug/mL.
[7] abbreviates: agonist: Pam2CSK4 (TLR2/6) 0.1 ug/mL.
Setting [8] is: agonist: Pam3CSK4 (TLR2/1) 0.1 ug/mL.

Consider `C=C(CC(=O)OCCCCCCCC)C(=O)O`, for which the “NF-kB SEAP reporter activity” value in test [1] (setting [4]) turned out to be 0.711; in test [1] (setting [5]) it was 0.955.
Regarding `C=C(CC(=O)OCCCCCCCC)C(=O)O` (library stock concentration (final ~1000-fold dilution): 10 mM), the “NF-kB SEAP reporter activity” value turned out to be 0.76 in test [2] (agonist: LPS (TLR4) 0.1 ug/mL), 0.641 in test [2] (setting [6]), 0.455 in test [2] (setting [7]) and 0.645 in test [2] (setting [8]).
`NCC(O)(c1ccc(Cl)cc1)c1ccc(-c2cn[nH]c2)cc1` (centres undefined) (library stock concentration (final ~1000-fold dilution): 10 mM): the “NF-kB SEAP reporter activity” value came to 0.342 in test [2] (agonist: LPS (TLR4) 0.1 ug/mL), 0.435 in test [2] (setting [6]), 0.236 in test [2] (setting [7]) and 0.327 in test [2] (setting [8]).
Take `NCC(O)(c1ccc(Cl)cc1)c1ccc(-c2cn[nH]c2)cc1` (centres undefined): the “NF-kB SEAP reporter activity” value in test [1] (setting [4]) came out at 0.966; in test [1] (setting [5]), 0.527.
Turning to `CN1C(=N)NC(C)(c2cc(NC(=O)c3ccc(F)cn3)ccc2F)CS1(=O)=O.O=C(O)C(F)(F)F` (centres undefined) (library stock concentration (final ~1000-fold dilution): 10 mM), the “NF-kB SEAP reporter activity” value in test [2] (agonist: LPS (TLR4) 0.1 ug/mL) came to 0.826; in test [2] (setting [6]), 0.731; in test [2] (setting [7]), 0.823; in test [2] (setting [8]), 0.856.
On to `CN1C(=N)NC(C)(c2cc(NC(=O)c3ccc(F)cn3)ccc2F)CS1(=O)=O.O=C(O)C(F)(F)F` (centres undefined), for which the results for the “NF-kB SEAP reporter activity” value in test [1] (setting [4]) and in test [1] (setting [5]) were 0.873 and 0.781, respectively.
In the case of `O=C(OCC1OC(OC(=O)c2cc(O)c(O)c(OC(=O)c3cc(O)c(O)c(O)c3)c2)C(OC(=O)c2cc(O)c(O)c(OC(=O)c3cc(O)c(O)c(O)c3)c2)C(OC(=O)c2cc(O)c(O)c(OC(=O)c3cc(O)c(O)c(O)c3)c2)C1OC(=O)c1cc(O)c(O)c(OC(=O)c2cc(O)c(O)c(O)c2)c1)c1cc(O)c(O)c(OC(=O)c2cc(O)c(O)c(O)c2)c1` (centres undefined) (library stock concentration (final ~1000-fold dilution): 10 mM), the “NF-kB SEAP reporter activity” value in test [2] (agonist: LPS (TLR4) 0.1 ug/mL) came to 1.25; in test [2] (setting [6]) it was 0.116; in test [2] (setting [7]), 1.04; in test [2] (setting [8]), 0.185.
Consider `O=C(OCC1OC(OC(=O)c2cc(O)c(O)c(OC(=O)c3cc(O)c(O)c(O)c3)c2)C(OC(=O)c2cc(O)c(O)c(OC(=O)c3cc(O)c(O)c(O)c3)c2)C(OC(=O)c2cc(O)c(O)c(OC(=O)c3cc(O)c(O)c(O)c3)c2)C1OC(=O)c1cc(O)c(O)c(OC(=O)c2cc(O)c(O)c(O)c2)c1)c1cc(O)c(O)c(OC(=O)c2cc(O)c(O)c(O)c2)c1` (centres undefined), for which the “NF-kB SEAP reporter activity” value in test [1] (setting [4]) was found to be 0.144; in test [1] (setting [5]), 0.319.
Turning to `C=CC1CC1(NC(=O)C1CC(Oc2ncc(OC)c3ccc(Cl)cc23)CN1C(=O)C(NC(=O)OC(C)(C)C)C(C)(C)C)C(=O)NS(=O)(=O)C1CC1` (centres undefined) (library stock concentration (final ~1000-fold dilution): 10 mM), the “NF-kB SEAP reporter activity” value in test [3] (agonist: LPS (TLR4) 0.1 ug/mL) was determined as 1.1; in test [3] (setting [6]) it was 0.915; in test [3] (setting [7]), 0.518; in test [3] (setting [8]) it was 0.508.
As for `C=CC1CC1(NC(=O)C1CC(Oc2ncc(OC)c3ccc(Cl)cc23)CN1C(=O)C(NC(=O)OC(C)(C)C)C(C)(C)C)C(=O)NS(=O)(=O)C1CC1` (centres undefined), the “NF-kB SEAP reporter activity” value in test [1] (cytotoxicity flag (confluency mask): cytotoxic (confluency <70% of control), agonist: MPLA (TLR4) […]) worked out at 1.06.

Source of the values: the supplement of paper PMC10037445.
